Laboratory results from PubChem BioAssay (Tox21).
Records with an inconclusive call do not appear. Calls of active or inactive are those of the source. Unless noted, calls come from the whole dose curve; as a rule, active = well fitted curve in the direction sought with a large enough effect in the repeat runs; inconclusive = weak or mixed curves; inactive = no such curve, though single readings can be large; an effect the other way counts as inactive or inconclusive.

Key:
[1] = target: Thyrotropin receptor (Homo sapiens) (UniProt P16473); test: qHTS assay to identify small molecule antagonists of the thyroid stimulating hormone receptor (TSHR) signaling pathway (AID 1259385; calls by dose curve; note: nearly all actives have a fitted effect of over 20% in size; note: potency is the fitted concentration of half-maximal effect)
Chain of Thyrotropin receptor (Homo sapiens) (P16473 whole entry, looked up): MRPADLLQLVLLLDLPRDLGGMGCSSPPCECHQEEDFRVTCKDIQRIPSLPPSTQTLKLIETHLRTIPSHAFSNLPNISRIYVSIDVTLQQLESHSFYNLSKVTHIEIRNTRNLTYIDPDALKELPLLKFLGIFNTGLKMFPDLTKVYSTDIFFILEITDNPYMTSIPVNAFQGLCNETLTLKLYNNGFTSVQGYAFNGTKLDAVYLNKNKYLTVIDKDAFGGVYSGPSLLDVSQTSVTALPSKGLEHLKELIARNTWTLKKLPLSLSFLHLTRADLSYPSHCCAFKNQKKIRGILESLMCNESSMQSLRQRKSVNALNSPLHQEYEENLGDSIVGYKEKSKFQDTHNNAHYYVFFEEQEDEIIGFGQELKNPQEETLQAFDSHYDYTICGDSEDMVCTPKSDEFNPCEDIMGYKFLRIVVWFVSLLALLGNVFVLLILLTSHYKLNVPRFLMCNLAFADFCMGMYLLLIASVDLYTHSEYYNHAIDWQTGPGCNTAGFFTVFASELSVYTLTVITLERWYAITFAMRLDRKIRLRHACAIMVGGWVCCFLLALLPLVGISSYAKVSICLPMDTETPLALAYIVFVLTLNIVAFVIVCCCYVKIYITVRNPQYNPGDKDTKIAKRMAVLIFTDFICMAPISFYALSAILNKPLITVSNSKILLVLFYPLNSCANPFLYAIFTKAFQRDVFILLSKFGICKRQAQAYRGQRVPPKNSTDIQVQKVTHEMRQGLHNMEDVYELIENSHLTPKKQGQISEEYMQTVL
In short: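 TSHR-HEK293 cells (800/well) plated 18 h, then compounds with Ro20-1724 and TSH at 1.5 ng/mL final, 30 min at room temperature. cAMP quantified by HTRF (cAMP-d2/anti-cAMP-cryptate, 1 h); 15 concentrations in triplicate.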

[2] = qHTS assay to identify small molecule agonists of the estrogen receptor alpha (ER-alpha) signaling pathway in the presence of an antagonist - cell viability counter screen (AID 1259386);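 note: series mostly up to about 92 µM; cells exposed to compounds for 22 h at 37 °C before the viability read; nearly all actives have a fitted effect of over 30% in size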
In short: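 Steps: 5-day stripped-FBS culture; seed and incubate 24hr; add ICI-182,780 (10.0nM final); pin 15-point compound titration; incubate 22hr at 37C; add CellTiter-Fluor at 21hr; read fluorescence.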

[3] = target: Progesterone receptor (Homo sapiens) (UniProt P06401); test: qHTS assay to identify small molecule agonists of the progesterone receptor (PR) signaling pathway (AID 1346784; calls by dose curve; note: nearly all actives have a fitted effect of over 30% in size)
Chain of Progesterone receptor (Homo sapiens) (P06401 whole entry, looked up): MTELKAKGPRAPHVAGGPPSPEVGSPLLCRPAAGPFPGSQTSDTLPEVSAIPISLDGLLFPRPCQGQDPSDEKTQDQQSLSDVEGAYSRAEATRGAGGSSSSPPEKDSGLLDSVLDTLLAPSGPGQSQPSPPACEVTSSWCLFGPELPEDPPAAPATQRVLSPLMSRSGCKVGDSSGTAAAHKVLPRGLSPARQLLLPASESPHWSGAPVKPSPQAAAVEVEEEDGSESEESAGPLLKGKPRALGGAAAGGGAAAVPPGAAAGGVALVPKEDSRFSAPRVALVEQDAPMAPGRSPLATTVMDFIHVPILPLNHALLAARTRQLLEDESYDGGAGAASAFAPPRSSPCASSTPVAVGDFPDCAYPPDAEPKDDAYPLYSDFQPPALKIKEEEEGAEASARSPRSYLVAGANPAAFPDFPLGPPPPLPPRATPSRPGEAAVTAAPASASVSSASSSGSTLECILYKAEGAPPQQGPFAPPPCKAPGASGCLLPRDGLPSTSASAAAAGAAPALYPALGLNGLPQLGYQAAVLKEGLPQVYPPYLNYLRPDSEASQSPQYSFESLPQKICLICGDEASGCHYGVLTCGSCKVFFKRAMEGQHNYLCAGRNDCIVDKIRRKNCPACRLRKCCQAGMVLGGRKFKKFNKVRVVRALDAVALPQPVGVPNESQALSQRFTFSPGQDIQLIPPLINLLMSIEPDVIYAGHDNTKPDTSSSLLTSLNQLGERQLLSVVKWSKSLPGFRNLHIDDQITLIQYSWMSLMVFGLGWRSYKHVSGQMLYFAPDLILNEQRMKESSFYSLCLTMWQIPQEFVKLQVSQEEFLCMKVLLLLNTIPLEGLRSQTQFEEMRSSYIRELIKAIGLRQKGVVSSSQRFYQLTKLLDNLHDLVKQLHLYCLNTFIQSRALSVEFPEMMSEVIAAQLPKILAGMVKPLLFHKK
In short: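 Compounds were tested for PR agonism in HEK 293T cells bearing a beta-lactamase gene under UAS control. Treatment lasted 16 hr at 37C; signal came from fluorescence of a FRET substrate.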

[4] = target: Progesterone receptor (Homo sapiens) (UniProt P06401); test: qHTS assay to identify small molecule antagonists of the progesterone receptor (PR) signaling pathway (AID 1346795; active = well fitted inhibition curve with a large enough effect in the signal ratio in the repeat runs, not every such curve was filed as active; the % refers to the signal ratio; note: potency is the fitted concentration of half-maximal effect)
In short: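 In HEK293T cells bearing the PR-UAS-bla reporter, compound effects on promegestone-driven (1 nM) beta-lactamase expression are assessed after 16 hr using a fluorescent FRET substrate incubated 2 hr at room temperature.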

[5] = qHTS assay to identify small molecule agonists of the progesterone receptor (PR) signaling pathway - cell viability counter screen (AID 1346799; calls by dose curve; note: nearly all actives have a fitted effect of over 45% in size)
In short: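 Here, 3,000 PR-UAS-bla HEK293T cells per well were treated with compounds for 16 hr after a 6 hr preincubation at 37C and 5% CO2; cell viability is the CellTiter-Glo luminescence signal.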

[6] = qHTS assay to identify small molecule antagonists of the TGF-beta/Smad signaling pathway - cell viability counter screen (AID 1346824); note: nearly all actives have a fitted effect of over 50% in size
In short: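 SBE-bla HEK 293T cells, incubated overnight, then compound plus 0.25 ng/mL TGF-beta1 (stock added) for 5 hr at 37 C. Viability was read in the same wells by CellTiter-Glo luminescence after 30 min at room temperature.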

[7] = qHTS assay to identify small molecule agonists of the TGF-beta/Smad signaling pathway - cell viability counter screen (AID 1346829); note: top concentration of the series differs between compounds; nearly all actives have a fitted effect of over 45% in size
In short: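 Here the cytotoxicity of library compounds is measured in SBE-bla HEK 293T cells treated for 5 hr, using CellTiter-Glo added to wells already read for the beta-lactamase reporter.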

[8] = qHTS assay to identify small molecule agonists of the TGF-beta/Smad signaling pathway (AID 1346859; active = well fitted activation curve with a large enough effect in the signal ratio in the repeat runs, not every such curve was filed as active; the % refers to the signal ratio; note: series mostly up to about 77 µM)
In short: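 Each well held 4,000 SBE-bla HEK 293T cells incubated overnight before compound addition; 5 hr later the cleavable FRET substrate went on for 2 hr at room temperature, and fluorescence was read at two emissions.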

[9] = target: Thyrotropin-releasing hormone receptor (Homo sapiens) (UniProt P34981); test: qHTS assay to identify small molecule antagonists of the thyrotropin-releasing hormone receptor (TRHR) signaling pathway (AID 1346877; active = well fitted inhibition curve with a large enough effect in the repeat runs, not every such curve was filed as active; note: series mostly up to about 51 µM)
Chain of Thyrotropin-releasing hormone receptor (Homo sapiens) (P34981 whole entry, looked up): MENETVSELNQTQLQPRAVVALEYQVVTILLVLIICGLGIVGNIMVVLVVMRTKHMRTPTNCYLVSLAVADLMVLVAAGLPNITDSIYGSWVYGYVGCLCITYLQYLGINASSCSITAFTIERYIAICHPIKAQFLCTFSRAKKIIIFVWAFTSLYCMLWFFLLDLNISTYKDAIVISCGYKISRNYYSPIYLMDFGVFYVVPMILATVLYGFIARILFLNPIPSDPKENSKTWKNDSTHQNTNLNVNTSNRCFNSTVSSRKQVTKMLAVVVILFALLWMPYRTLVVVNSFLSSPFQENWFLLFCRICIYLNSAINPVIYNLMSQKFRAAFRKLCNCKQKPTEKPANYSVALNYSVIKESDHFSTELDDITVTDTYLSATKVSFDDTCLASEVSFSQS
In short: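 Human TRHR in HEK293 cells; inhibition of the intracellular calcium rise triggered by 1 nM TRH was followed by fluorescence over 3 min. Compounds were run at 15 concentrations, three replicates each.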

[10] = target: Thyrotropin-releasing hormone receptor (Homo sapiens) (UniProt P34981); test: qHTS assay to identify small molecule agonists of the thyrotropin-releasing hormone receptor (TRHR) signaling pathway (AID 1346891; calls by dose curve; note: series mostly up to about 58 µM)
In short: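 Screening of agonists relied on calcium signalling in HEK293 cells expressing human TRHR: dye loading 2 h at 37 °C preceded compound addition and a 3-min fluorescence time course.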

[11] = Caspase-3/7 induction in HepG2 cells by small molecules, qHTS assay (AID 1346978); note: nearly all actives have a fitted effect of over 15% in size
In short: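 Wild-type HepG2 cells, 2,000/well, settled 5 hr at 37 C and 5% CO2, then compound-treated for 17 hr; caspase-3/7 activity read by luminescent Caspase-Glo 3/7 after 30 min at room temperature.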

[12] = Caspase-3/7 induction in CHO-K1 cells by small molecules, qHTS cell viability counter screen (AID 1346979); note: nearly all actives have a fitted effect of over 35% in size
In short: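 CellTiter-Fluor viability check, qHTS format: wild-type CHO-K1, 16hr compound treatment, 1hr reagent incubation, fluorescence read.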

[13] = Caspase-3/7 induction in CHO-K1 cells by small molecules, qHTS assay (AID 1346980); note: nearly all actives have a fitted effect of over 15% in size
In short: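 Wild-type CHO-K1 cells exposed to compounds for 17hr at 37 C, 5% CO2. Caspase-3/7 activity then measured by Caspase-Glo 3/7 luminescence after 30min at room temperature.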

[14] = Caspase-3/7 induction in HepG2 cells by small molecules, qHTS cell viability counter screen (AID 1346981); note: series mostly up to about 92 µM; nearly all actives have a fitted effect of over 30% in size
In short: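 The parent HepG2 line is plated at 2,000 cells per well and rested 5 hr before compound pinning from DMSO stocks. Following a 16-hr treatment at 37 C, a fluorogenic live-cell substrate (CellTiter-Fluor) reports viability after 1 hr.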

[15] = target: Nuclear receptor subfamily 1 group I member 2 (Rattus norvegicus) (UniProt Q9R1A7); test: Rat pregnane X receptor (rPXR) activation by small molecules, qHTS assay (AID 1346983); details: rPXR luciferase reporter cells, One-Glo luminescence, 24 h; max activation: active compounds read high; note: nearly all actives have a fitted effect of over 20% in size
Chain of Nuclear receptor subfamily 1 group I member 2 (Rattus norvegicus) (Q9R1A7 whole entry, looked up): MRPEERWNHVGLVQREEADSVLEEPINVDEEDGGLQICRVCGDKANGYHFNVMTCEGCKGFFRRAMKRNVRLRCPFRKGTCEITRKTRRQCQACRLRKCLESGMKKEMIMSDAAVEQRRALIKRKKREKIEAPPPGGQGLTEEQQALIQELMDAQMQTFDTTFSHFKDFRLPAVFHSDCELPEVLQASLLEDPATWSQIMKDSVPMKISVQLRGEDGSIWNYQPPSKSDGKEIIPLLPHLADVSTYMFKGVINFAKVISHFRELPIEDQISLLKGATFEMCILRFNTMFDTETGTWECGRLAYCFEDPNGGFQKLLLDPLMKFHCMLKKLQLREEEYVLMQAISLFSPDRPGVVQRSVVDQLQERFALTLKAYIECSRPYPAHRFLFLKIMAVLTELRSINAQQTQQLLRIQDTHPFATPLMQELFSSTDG
In short: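 Cell-based rPXR activation assay: rPXR cells, 2,000 per well, rested 5hr at 37 C, then exposed to compounds in DMSO for 24 hr at 37 C. Luciferase activity read by One-Glo luminescence after 30 min at room temperature.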

[16] = qHTS assay to identify small molecule antagonists of the progesterone receptor (PR) signaling pathway - cell viability counter screen (AID 1346798); note: series mostly up to about 92 µM; nearly all actives have a fitted effect of over 50% in size
In short: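 Following a 4 hr attachment, PR-UAS-bla HEK293T cells in charcoal-stripped FBS medium were exposed to compounds with R5020 for 16 hr; CellTiter-Glo was added and luminescence read after 30 min at room temperature.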

[17] = Human pregnane X receptor (PXR) small molecule agonists, qHTS cell viability counter screen (AID 1346977); note: nearly all actives have a fitted effect of over 50% in size
In short: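 Tox21 qHTS format; PXR-Luc HepG2, 2,000/well, charcoal-stripped FBS 5%. Cpd exposure 24hr. Read: CellTiter-Fluor fluorescence, multiplexed with luciferase.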

[18] = target: Nuclear receptor subfamily 1 group I member 2 (Homo sapiens) (UniProt O75469); test: Human pregnane X receptor (PXR) small molecule agonists, qHTS assay (AID 1346982); note: nearly all actives have a fitted effect of over 35% in size; note: potency is the fitted concentration of half-maximal effect
Chain of Nuclear receptor subfamily 1 group I member 2 (Homo sapiens) (O75469 whole entry, looked up): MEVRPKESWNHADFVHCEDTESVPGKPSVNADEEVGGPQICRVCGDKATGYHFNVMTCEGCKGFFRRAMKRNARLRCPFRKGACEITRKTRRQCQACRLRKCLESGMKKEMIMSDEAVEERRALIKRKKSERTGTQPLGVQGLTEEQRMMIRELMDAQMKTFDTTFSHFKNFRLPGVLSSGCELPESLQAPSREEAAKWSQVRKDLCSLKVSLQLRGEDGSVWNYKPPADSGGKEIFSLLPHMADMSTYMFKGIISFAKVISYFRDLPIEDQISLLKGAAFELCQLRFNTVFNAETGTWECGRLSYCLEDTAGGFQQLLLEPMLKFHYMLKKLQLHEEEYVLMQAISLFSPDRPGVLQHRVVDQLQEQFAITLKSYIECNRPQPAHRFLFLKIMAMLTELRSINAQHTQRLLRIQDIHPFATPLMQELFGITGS
In short: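 After plating in 5% charcoal-stripped FBS and a 5 hr rest, PXR-Luc HepG2 cells received compounds in DMSO. Following 24 hr at 37 C, ONE-Glo was added and light output read.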

[19] = target: Nuclear receptor subfamily 1 group I member 2 (Homo sapiens) (UniProt O75469); test: CYP3A4 induction through human pregnane X receptor (PXR) by small molecules, qHTS assay (AID 1346984); note: nearly all actives have a fitted effect of over 40% in size; note: potency is the fitted concentration of half-maximal effect
In short: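 Human PXR activation is tracked via CYP3A4 promoter-luciferase in DPX-2 (HepG2) cells. Compounds treat cells for 24hr at 37C, and luminescence is read after One-Glo.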

[20] = target: Nuclear receptor subfamily 1 group I member 2 (Homo sapiens) (UniProt O75469); test: Human pregnane X receptor (PXR) activation by small molecules, qHTS assay (AID 1346985); note: nearly all actives have a fitted effect of over 40% in size; note: potency is the fitted concentration of half-maximal effect
In short: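 DPX-2 cells (HepG2 co-transfected with a PXR response element and a CYP3A4-promoter luciferase construct) were seeded at 2,000 per well, rested 5 hr at 37C, then exposed to DMSO-dissolved compounds for 24 hr. Activation was read as luciferase luminescence.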
% is set by controls: 0 for no effect and ±100 for the full control effect.

C=O
inactive: Potency [1] | Potency [2] | Potency [3] | Potency [4] | Potency [5] | outcome [6] | outcome [7] | outcome [8] | outcome [9] | Potency [10] | Potency [11] | Potency [12] | outcome [13] | Potency [14] | max activation [15] -2.05%

O=C(O)[C@@H](O)[C@H](O)[C@H](O)[C@@H](O)C(=O)O
inactive: Potency [1] | Potency [2] | Potency [3] | Potency [4] | Potency [16] | Potency [5] | outcome [6] | outcome [7] | outcome [9] | Potency [10] | Potency [17] | Potency [11] | Potency [12] | outcome [13] | Potency [18]

Cc1nnc(SCC2=C(C(=O)O)N3C(=O)[C@@H](NC(=O)Cn4cnnn4)[C@H]3SC2)s1
inactive: Potency [1] | Potency [2] | Potency [3] | Potency [4] | Potency [16] | Potency [5] | outcome [7] | outcome [8] | outcome [9] | Potency [10] | Potency [17] | Potency [11] | Potency [12] | outcome [13] | Potency [14] | Potency [18] | max activation [15] -4.1% | Potency [19] | Potency [20]

O=C(O)[C@@H]1CSCN1
inactive: Potency [1] | Potency [2] | Potency [3] | Potency [4] | Potency [16] | Potency [5] | outcome [6] | outcome [7] | outcome [8] | Potency [11] | Potency [12] | outcome [13] | Potency [14] | Potency [18] | max activation [15] 0.44% | Potency [19] | Potency [20]

CC(=O)OC1C2(C)CCC(C2)C1(C)C (stereo not given)
inactive: Potency [1] | Potency [2] | Potency [3] | Potency [4] | Potency [16] | Potency [5] | outcome [6] | outcome [7] | outcome [9] | Potency [10] | Potency [17] | Potency [11] | Potency [12] | outcome [13] | Potency [18]

CCN(CC)CCOc1ccc(Cc2ccccc2)cc1
inactive: Potency [2] | Potency [3] | Potency [4] | Potency [16] | Potency [5] | outcome [6] | outcome [7] | outcome [8] | Potency [11] | Potency [12] | outcome [13] | Potency [14] | max activation [15] -17.9%
active: Potency [1] 29.8 µM | Potency [18] 23.7 µM | Potency [19] 11.2 µM | Potency [20] 4.47 µM

Nc1ccc2ccccc2c1S(=O)(=O)O
active: Potency [18] 62.3 µM
inactive: Potency [1] | Potency [2] | Potency [3] | Potency [4] | Potency [16] | Potency [5] | outcome [6] | outcome [7] | outcome [9] | Potency [10] | Potency [17] | Potency [11] | Potency [12] | outcome [13]

CCc1cc2cc(OC)c(OC)cc2c(Cc2ccccc2)n1
inactive: Potency [1] | Potency [2] | Potency [3] | Potency [16] | outcome [6] | outcome [7] | outcome [8] | Potency [17] | Potency [11] | outcome [13]
active: Potency [4] 16.8 µM | Potency [18] 13.3 µM

COC(=O)N[C@H](C(=O)N[C@@H](Cc1ccccc1)[C@@H](O)CN(Cc1ccc(-c2ccccn2)cc1)NC(=O)[C@@H](NC(=O)OC)C(C)(C)C)C(C)(C)C
inactive: Potency [1] | Potency [2] | Potency [3] | Potency [4] | Potency [16] | outcome [6] | outcome [7] | outcome [8] | Potency [10] | Potency [17] | Potency [12] | outcome [13] | Potency [14]

CCCCCCCCCC/C=C/C#N
inactive: Potency [1] | Potency [2] | Potency [3] | Potency [4] | Potency [16] | Potency [5] | outcome [6] | outcome [7] | outcome [9] | Potency [10] | Potency [17] | Potency [12] | outcome [13] | Potency [14] | Potency [18]

Oc1ccccc1F
inactive: Potency [1] | Potency [2] | Potency [3] | Potency [4] | Potency [5] | outcome [6] | outcome [7] | outcome [8] | outcome [9] | Potency [10] | Potency [17] | Potency [11] | Potency [12] | outcome [13] | Potency [14] | Potency [18]

CCC(=O)Nc1ccc(O)cc1
inactive: Potency [1] | Potency [2] | Potency [3] | Potency [4] | Potency [5] | outcome [6] | outcome [7] | outcome [8] | outcome [9] | Potency [10] | Potency [12] | outcome [13] | Potency [18] | max activation [15] -1.74% | Potency [19] | Potency [20]

O=S(=O)(O)C(F)(F)F
inactive: Potency [1] | Potency [2] | Potency [3] | Potency [5] | outcome [6] | outcome [7] | outcome [8] | outcome [9] | Potency [10] | Potency [17] | Potency [12] | outcome [13] | Potency [14] | Potency [18]

CC(C)=CCC[C@](C)(O)[C@@H]1CC=C(C)CC1
inactive: Potency [1] | Potency [2] | Potency [3] | Potency [4] | Potency [5] | outcome [6] | outcome [7] | outcome [8] | Potency [17] | Potency [11] | outcome [13] | Potency [14] | Potency [18]

Cc1ccc([N+](=O)[O-])c(N)c1
active: Potency [4] 59.6 µM | Potency [18] 66.9 µM
inactive: Potency [1] | Potency [2] | Potency [3] | Potency [5] | outcome [6] | outcome [7] | outcome [9] | Potency [10] | Potency [11] | outcome [13]

C=CCc1cc(OC)c(O)c(C(=O)NCCO)c1
inactive: Potency [1] | Potency [2] | Potency [3] | Potency [4] | Potency [5] | outcome [6] | outcome [7] | outcome [8] | Potency [17] | Potency [11] | Potency [12] | outcome [13] | Potency [18] | max activation [15] -0.885% | Potency [19] | Potency [20]
